Most compounds without a hit are left out; they make up all but 2.8% or so of the library.
SENP8 block-1: inhibitors of human SENP8 protease. inhibition, % at 20 µM. recombinant SENP8, Nedd8 substrate fluorescence. Q96LD8. hit rate 0.64% among 360,000. AID 602440; in the data active = inhibition mostly above about 40%, no sharp cut-off; inactive = mostly below about 27%
SENP8 block-2: SENP8 protease inhibition; purified SENP8, Z-RLRGG-aminoluciferin cleavage, luminescence; AID 2540; hit rate 1.2% among 330,000; inhibition, % at 10 µM; Q96LD8; in the data active = inhibition above about 50%
Platelet DG rel: platelet dense granule release activity; AID 1663; hit rate 0.22% among 300,000; inhibition, %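 (compounds screened at 7.5 µM in platelet-rich plasma)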; human platelet-rich plasma, SFLLRN dense granule ATP release, luminescence;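 active = mean replicate score, as percent of positive control, at or above 50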
HSP90 inh: blocks HSP90-mediated luciferase refolding in reticulocyte lysate. Rabbit reticulocyte lysate, luciferase refolding luminescence, 3 h. inhibition, % at 5.6 µM. hit rate 0.91% among 290,000;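 active = inhibition above the screen-wide mean plus 3 SD, computed separately per campaign, cut at about 16% in these data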;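 also: 0% = DMSO wells and 100% = 60 µM geldanamycin wells; inhibitors lower the luminescence because luciferase stays unfolded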
SENP7 block: inhibitors of human SENP7 protease. inhibition, % at 5 µM. recombinant SENP7, Z-RLRGG-aminoluciferin luminescence, 40 min. hit rate 1.5% among 330,000. AID 434973;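 active = inhibition above about 50% at the single test dose, limit read from the data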;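 also: plate controls were DMSO with enzyme for no effect and no enzyme buffer wells for full effect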
SENP6 block: blocks the human protease SENP6. Q9GZR1. inhibition, % at 10 µM. Recombinant SENP6 catalytic domain, aminoluciferin luminescence. hit rate 1.8% among 330,000;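 active = inhibition above about 50% at the single tested dose, limit read from the data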;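 also: plate controls were DMSO wells with enzyme for no effect and DMSO wells lacking enzyme for full effect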
Target sequence (Q9GZR1 628-1112 limits assumed): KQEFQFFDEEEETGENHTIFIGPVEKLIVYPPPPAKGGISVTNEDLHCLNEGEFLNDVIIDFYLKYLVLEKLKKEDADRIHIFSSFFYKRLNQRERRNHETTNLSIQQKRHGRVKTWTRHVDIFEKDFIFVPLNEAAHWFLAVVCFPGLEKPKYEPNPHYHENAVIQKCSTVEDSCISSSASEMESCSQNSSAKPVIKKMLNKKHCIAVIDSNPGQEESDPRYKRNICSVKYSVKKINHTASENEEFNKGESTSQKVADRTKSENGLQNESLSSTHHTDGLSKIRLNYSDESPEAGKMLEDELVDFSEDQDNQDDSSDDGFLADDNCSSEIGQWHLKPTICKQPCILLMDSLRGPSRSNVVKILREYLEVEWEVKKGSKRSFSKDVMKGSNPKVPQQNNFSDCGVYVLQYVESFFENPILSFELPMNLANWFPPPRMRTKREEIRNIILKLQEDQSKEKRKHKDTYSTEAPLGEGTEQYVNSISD
SENP8 conf: SENP8 (human) inhibition, single concentration confirmation | shares compounds with SENP8 block-1 | purified SENP8, Nedd8-AMC/pro-Nedd8 cleavage fluorescence, 30 min | inhibition, % at 25 µM | hit rate 15% among 1,400; in the data active = inhibition mostly above about 39%, no sharp cut-off; inactive = mostly below about 34%
* marks the source's active call; other numbers are inactive results; nt = not tested or not shown.

SMILES	SENP8 block-1	SENP8 block-2	Platelet DG rel	HSP90 inh	SENP7 block	SENP6 block	SENP8 conf
CC(C)(C)c1ccc(C(=O)NCC(=O)NCC(C)(C)N2CCOCC2)cc1	-37	14	nt	nt	-4	-1	nt
CN(CC(=O)Nc1cccc(F)c1)C(=O)CC1CC2CCC1C2 (stereo not given)	7	-5	-4	-4	13	5	nt
COc1ccc(NC(=O)C(=O)NCCC2CCCCN2S(=O)(=O)c2ccc(F)cc2)cc1 (stereo not given)	7	-5	-20	nt	-3	-8	nt
CCOc1ccc(NC(=O)CSc2nc3ccsc3c(=O)n2CCCCCC(=O)O)cc1	17	nt	nt	nt	nt	nt	nt
CC(C)(C)OC(=O)N1Cc2ccccc2C[C@H]1C(=O)O	40*	3	7	-1	6	15	68*
CCCCCCN1C=CC=C/C1=C/C=C(C#N)C#N	50*	-4	-8	-2	-3	-2	27
CSc1nncc(/C(C)=N\Nc2cccc(C)c2)n1	46*	6	-26	-3	7	-6	16
Cc1cc(NC(=O)CCC(=O)N(Cc2ccco2)C(C(=O)NC2CCCC2)c2ccccc2C)no1 (stereo not given)	60*	-5	-1	2	-5	-18	27
CN(C(=O)CSc1nc2ccccc2[nH]1)C1CCS(=O)(=O)C1 (stereo not given)	6	-2	nt	nt	-2	-16	nt
CCCCN(C)C(=O)c1cc2cc3cc(OC)ccc3nc2o1	-392	-11	-1	3	-11	-1	nt
Oc1ccc(-c2nccc(-c3ccccn3)n2)cc1	10	-9	9	2	-3	-7	nt
Cc1ccc(NC(=O)COC(=O)Cc2c[nH]c3ccccc23)cc1	11	nt	nt	nt	nt	nt	nt
CC(C)Nc1ccc(C(CC(N)=O)NC(=O)c2ccccc2)cc1[N+](=O)[O-] (stereo not given)	44*	-1	8	5	4	-10	7
O=C(COC(=O)c1ccc([N+](=O)[O-])o1)NCc1ccc2c(c1)OCO2	41*	6	nt	nt	-1	20	76*
C[C@@H]1C=C(C(=O)N2CCN(Cc3ccc4c(c3)OCO4)CC2)O[C@H](OCCCCO)C1	17	-9	-3	10	10	-7	nt
CC1=NN(c2ccccc2)C(=O)/C1=C\C=C\c1ccccc1	32	3	-1	1	2	-2	nt
COc1ccccc1NS(=O)(=O)c1ccc(N/N=C/c2c(C)nn(-c3ccccc3)c2N2CCCC2)c([N+](=O)[O-])c1	45*	2	3	-3	10	23	16
O=S1(=O)CC(N2CC=CC2)CN1C1CCCCC1 (stereo not given)	41*	nt	nt	nt	nt	nt	36*
COc1ccccc1CNC(=O)[C@H](C)NC(=O)C1CCN(C(=O)[C@@H](N)C(C)C)CC1	48*	-6	-2	-4	-2	-13	10
Fc1ccccc1-c1cc2ncccc2cn1	7	27	nt	nt	39	39	nt
NS(=O)(=O)c1ccc(N/N=C/c2ccc3c(c2)OCO3)c([N+](=O)[O-])c1	44*	-23	9	-1	-14	-17	10
Cc1cc(C)c2c(c1)-c1c(ssc1=S)C(C)(C)N2C(=O)CSc1nncn1C	25	-8	12	0	14	-14	nt
Cc1ccc(NC(=O)CNC(=O)c2ccc3c(c2)OCO3)nc1	4	-1	1	1	10	3	nt
O=C(Nc1cccc(Cl)c1)c1ccc(NCC2CCCO2)c([N+](=O)[O-])c1 (stereo not given)	44*	5	1	2	-7	-11	13
Nc1ccc(C2CCCc3nonc32)c2nonc12 (stereo not given)	57*	2	-5	3	10	27	4
SMILES	SENP8 block-1	SENP8 block-2	Platelet DG rel	HSP90 inh	SENP7 block	SENP6 block	SENP8 conf
CC(=C\c1ccccc1)/C=C1/SC(=S)N(CCCC(=O)O)C1=O	30	-32	-1	1	-8	-20	nt
Cc1ccc(S(=O)(=O)NC(=O)C2(C)CCN2C(=O)Cc2cccs2)nc1 (stereo not given)	-1	nt	nt	nt	nt	nt	nt
O=C1Cc2ccccc2C(=O)N1c1ccc(F)cc1Cl	72*	21	-2	-2	19	49	50*
Cc1cc(NC(=O)CSCC(=O)Nc2cc(C(F)(F)F)ccc2N2CCCC2)no1	4	-5	-1	nt	6	-6	nt
Nc1ccc2nc(COc3ccccc3)[nH]c2c1	6	-2	9	2	8	-6	nt
Cc1ccc(OCCCC(=O)N(C)CC(=O)Nc2ccccc2Br)cc1	37*	-1	2	nt	10	2	-5
c1ccc(/N=C2\N=C(Nc3ccccn3)c3ccccc32)nc1	42*	7	6	nt	6	29	8
COc1ccc(C2=NS(=O)(=O)N(C)C(C(=O)NCc3ccc4c(c3)OCO4)=C2)cc1OC	-93	-2	-3	-2	1	2	nt
O=C(N/N=C/c1ccc([N+](=O)[O-])o1)c1cc(-c2cccc(Br)c2)nc2ccccc12	41*	-5	nt	3	-6	0	18
Cc1ccc(NC(=O)c2ccc(CN3CCc4ccccc4C3)cc2)cc1	71*	6	3	-1	12	21	29
CC(C)CCSc1cc(NCCO)c([N+](=O)[O-])c2nonc12	49*	-4	1	3	-6	34	27
S=C(NNc1cccc(Cl)c1)NC1CCCCC1	49*	-5	-5	3	-7	0	21
Cc1cccc(NC(=O)CCS(=O)(=O)c2cccc3nsnc23)c1C	41*	6	-2	-2	6	-10	15
O=C(CCCc1nc(-c2ccc(Cl)cc2)no1)NC1CCCCC1	3	6	5	0	8	-11	nt
O=[N+]([O-])c1ccc2nc(N3CCCC3)sc2c1	9	24	1	-4	44	27	nt
Brc1ccc(-c2nc(-c3cccnc3)no2)o1	-99	-18	-3	-5	26	39	nt
COc1ccccc1NS(=O)(=O)c1cc(NC(=O)c2cccc(S(=O)(=O)N(C)C)c2)ccc1N1CCOCC1	32*	-8	nt	nt	5	-3	9
CC1(OC(=O)C2CCCC2)C(=O)C=C2C=C3CCCCN3C=C2C1=O (stereo not given)	57*	-11	1	nt	-2	6	60*
COC/C=C/C1=CC2=CC(=O)C(C)(OC(=O)c3cnc4ccccc4n3)C(=O)C2=CN1CCCCO (stereo not given)	56*	9	-13	nt	15	31	46*
COc1cc(OC)cc(C(=O)Nc2cccc(NC(=O)c3ccccc3)c2)c1	18	-3	-4	-2	-4	-7	nt
COC(=O)CCCC1=CC2=CC(=O)C(C)(OC(=O)c3cccs3)C(=O)C2=CN1CCN1CCOCC1 (stereo not given)	51*	7	-2	nt	6	19	55*
CCN1CCN(c2ccc(NC(=O)c3ccc([N+](=O)[O-])o3)cc2Cl)CC1	52*	nt	-10	8	nt	nt	20
CC(=O)c1ccc(NC(=O)CCn2c(=S)oc3ccccc32)cc1	13	-9	-4	1	-9	-8	nt

From PubChem BioAssay
